Reference: PubChem BioAssay AID652126 (The Scripps Research Institute Molecular Screening Center, 2013)
Hit rate of the full screen: of about 370,000 compounds, about 3,700 (1%) were called active. This is one part of a sample in which actives are shown more often than they occur. Values without a mark were called inactive.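 The calls were made as follows: active = activation above the mean over all tested compounds plus 3 SD (cut at about 0.9% in these data); inactive = the rest.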

The molecules below were run on Nuclear hormone receptor DAF-12 (Strongyloides stercoralis) (assay: ssDAF-12 driven luciferase reporter activation – cell-based, luminescence, HEK293, GRIP1 co-expression, lit1-tk-luc, primary screen (AID 652126;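 also: 0% = DMSO-only wells and 100% = 3 µM delta7-dafachronic acid wells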)). Settings: HEK293 ssDAF-12/GRIP1 lit1-tk-luc reporter, at 6.8 µM, active compounds read high, % of 3 µM dafachronic acid response.
`CCOC(=O)c1c(CC(C)C)csc1/N=C/C1=C(O)CCCC1=O` was tested, and the activation was -1.42%.
In the case of `COC(=O)c1ccc(-n2cnc3ccccc32)nc1`, the activation is reported as -0.78%.
`O=C(c1cccc(C(F)(F)F)c1)N1CC[C@H]2[C@H](CCCN2Cc2cc(F)cc(F)c2)C1` showed an activation of -1.1%.
`O=S1(=O)c2ccc(N3CCN(Cc4ccccc4F)CC3)cc2Oc2ccccc2CN1Cc1cn(Cc2ccc(Cl)cc2)nn1` was tested, and the activation was -1.5%.
Molecule `Cc1cc(OC(=O)c2ccccc2Cl)ccc1N1C(=O)CCC1=O` has an activation of -1.58%.
With `CCCc1nc2c3ccccc3ccn2c1Cc1ccccc1C(F)(F)F` the activation was 1.29% (active).
With `O=S1(=O)CC(N2CCN(CCO)CC2)CN1Cc1cn(Cc2ccc(Cl)cc2)nn1` (configuration not stated) the activation was -0.54%.
In the case of `Cc1ccc(Cn2cc(COC(=O)N(C)Cc3ccccc3)nn2)cc1`, the activation is reported as -0.46%.
Molecule `CCOc1ccc(CCNC(=O)C2=C(C)C(=O)OC23CCC(C)CC3)cc1OCC` (configuration not stated) has an activation of -0.29%.
With `Cc1ccc(/C=C/C(=O)O)cc1S(=O)(=O)N1CCC(Cc2ccccc2)CC1` the activation was -1.4%.
With `O=C(NCCCc1ccccc1)c1cc(COc2c(F)cccc2F)on1` the activation was -0.16%.
With `CCOC(=O)c1nn(-c2cccc(C)c2)cc1C(=O)c1ccccc1` the activation was -0.86%.
For `C[C@H]1[C@H](NC(=O)c2cccc(N(C)C)c2)CC[C@@]23CCCN2C(=O)CCC[C@@H]13`, the activation was -1.05%.
For `COc1ccc(/C=C(/NC(=O)c2ccco2)C(=O)Nc2ccc(C(C)=O)cc2)cc1`, the activation was -1.1%.
With `Nc1ccc(C(=O)Nc2ccccc2N)cc1` the activation was 1.55% (active).
In the case of `CCOC(=O)c1csc(NC(=O)C2CCCN(S(=O)(=O)c3ccc(Cl)s3)C2)n1` (configuration not stated), the activation is reported as -2.1%.
In the case of `COc1ccccc1C(=O)N/C(=C/c1ccco1)C(=O)Nc1ccc(C(=O)O)cc1`, the activation is reported as 1.14% (active).
Molecule `C=C(C)C#CC(Cc1ccccc1)NCC1CC1` (configuration not stated) has an activation of -1.12%.
`CCOC(=O)C(NC(=O)CC(C)C)(Nc1sc2c(c1C(N)=O)CCCC2)C(F)(F)F` (configuration not stated) was tested, and the activation was -0.54%.
With `COC(=O)C1CCN(C(=O)COC(=O)c2cc(S(=O)(=O)N3CCOCC3)ccc2C)CC1` the activation was -1.23%.
Molecule `COc1cccc(CNC(=O)CNS(=O)(=O)c2ccc3nc(C)sc3c2)c1OC` has an activation of -1.81%.
In the case of `COC(=O)C1CN(Cc2cn(Cc3ccc(F)cc3)nn2)CCS(=O)(=O)N1Cc1ccc(Cl)cc1` (configuration not stated), the activation is reported as -2.03%.
For `C/C(=C\c1ccco1)CN1CCC(N2CCC(C(=O)N3CCOCC3)CC2)CC1`, the activation was 1.16% (active).
`O=S(=O)(c1ccc(Br)cc1)c1nc(-c2ccccc2)oc1N1CCOCC1` was tested, and the activation was -0.79%.
With `Cn1c(=O)c2c(nc(NCCNC(=O)c3ccco3)n2Cc2ccccc2F)n(C)c1=O` the activation was -0.73%.
Molecule `N#Cc1ccc(OC[C@@H](O)CN2CCC(C(O)(c3ccccc3)c3ccccc3)CC2)c(F)c1` has an activation of -1.58%.
With `Cc1ccc(/C=C2\CCn3c2nc2cc(C(=O)O)ccc2c3=O)c(C)c1` the activation was -1.16%.
With `Cc1cc(=O)[nH]c(SCC(=O)Nc2ccc(F)cc2F)n1` the activation was -1.31%.
Work on `CC(C)[C@@H]1NC(=O)c2cc([N+](=O)[O-])cc(I)c2NCCC[C@@H](C(=O)NC(CC(=O)O)C(N)=O)NC(=O)[C@H](CO)NC1=O` (some centres not stated) yielded an activation of -1.32%.
In the case of `Cn1c(=O)[nH]c(=O)c2c1nc(CN1CCN(c3ccccc3F)CC1)n2CCc1ccccc1`, the activation is reported as -1.22%.
`Cc1c[nH]c2cccc(-c3ccc(Cl)cc3)c12` showed an activation of -0.3%.
`Cc1nc2ccccc2n1CC(O)c1ccccc1` (configuration not stated) showed an activation of -1.14%.
`Cc1nc2ccc(S(=O)(=O)NCC(=O)O)cc2s1` showed an activation of -0.93%.
For `OC(c1ccccc1)c1nc(-c2cnc3ccccc3c2)cs1` (configuration not stated), the activation was 1.25% (active).
`CC(C)(C)C1CCC(=NNC(=O)c2ccc(Br)o2)CC1` (configuration not stated) was tested, and the activation was -0.04%.
With `Cc1ccc(-c2nc3ccccc3[nH]2)cc1N` the activation was 2.5% (active).
In the case of `CC(=O)c1ccc(NC(=O)c2cc(-c3cccs3)on2)cc1`, the activation is reported as -0.86%.
`CC1CCN(C(=O)COC(=O)c2cc(=O)[nH]c3ccccc23)CC1` showed an activation of -0.23%.
`COc1ccc(C(CNC(=O)c2cc3c(s2)CCCC3)N2CCOCC2)cc1` (configuration not stated) was tested, and the activation was -1.09%.
For `CCOC(=O)c1cc2n(c1N)-c1ccccc1C2=O`, the activation was 1.03% (active).
With `Clc1ccc(Nc2nc(-c3cccs3)cs2)nc1` the activation was 1.83% (active).
With `COc1ccc(Nc2nc(-c3ccccc3)cs2)cc1` the activation was 4.09% (active).
In the case of `O=C(Oc1ccc(-c2nc(-c3ccccn3)no2)cc1)c1ccccc1`, the activation is reported as -0.56%.
For `O=C(COc1ccc(-c2ccccc2)cc1)NN=C1CCCC1`, the activation was -1.61%.
`CCCCNC(=O)C[C@H]1C(=O)N(Cc2ccc(OC)cc2)C2=CCCC[C@@]21C(=O)OCC` was tested, and the activation was -0.84%.
`CC(C)c1ccc(N(C(=O)c2ccco2)C(C(=O)NC2CCCC2)c2cccnc2)cc1` (configuration not stated) was tested, and the activation was -0.62%.
Work on `COC(=O)[C@]12C[C@H](CC(=O)NCc3ccccc3)C(=O)N(Cc3ccccc3)C1=C[C@H](COCc1ccccc1)O[C@@H]2C` yielded an activation of -1.73%.
Molecule `c1csc(-c2nnc(SCc3nc4ccccc4[nH]3)o2)c1` has an activation of -0.86%.
In the case of `O=C(CN1CCCc2ccccc21)NCc1ccc(F)cc1`, the activation is reported as 1.32% (active).
Work on `CN1[C@H](Cc2ccccc2)COc2cccc(N3CCSCC3)c2S1(=O)=O` yielded an activation of -0.12%.
With `CCCn1cc(SCC(N)=O)c2ccccc21` the activation was -0.92%.
Work on `O=S(=O)(Nc1ccc2nc(-c3ccco3)[nH]c2c1)c1ccccc1` yielded an activation of -0.88%.
For `Nc1nc(Nc2ccccc2F)nc(NC2CCCCC2)c1[N+](=O)[O-]`, the activation was -0.48%.
`COc1cc2ccccc2cc1C(=O)Nc1ccccc1C` was tested, and the activation was 1.32% (active).
`O=C(OC12CCCN(C1)/C(=C/c1ccccc1)C2)c1ccco1` (configuration not stated) was tested, and the activation was -0.69%.
Work on `N[C@@H](Cc1ccccc1)C(=O)N1CCC[C@@H]1C(=O)N1CCC2CCN(S(=O)(=O)c3ccccc3)CC21` (some centres not stated) yielded an activation of -0.75%.
Molecule `CC1=C(N2CCN(c3ncccn3)CC2)CCC1=O` has an activation of -1.32%.
